This is a sample that favours compounds with a hit; in the whole collection about 2.5% have one here.
LASV entry inh: Lassa virus entry inhibition. Lassa virus pseudotype entry inhibition, cell reporter. Potency, µM (series often up to 37.9 µM), inactives show at the highest dose activity change, negative = inhibition, actives largely listed as inhibitors. 1.2% of 300,000 active; calls by dose curve; tested in HEK293 cells; further: nearly all actives have a fitted effect of over 50% in size
Marburg entry inh: inhibitors of Marburg virus binding or cell entry; AID 540276; 1.8% of 300,000 active; Potency, µM (highest dose often 37.8 µM), for the others: at the highest dose activity change, negative = inhibition, usual class: inhibitors; Marburg virus pseudotyped entry inhibition, cell reporter; calls by dose curve; tested in HEK293 cells
VACV mCherry inh: inhibitors of vaccinia virus infection (mCherry reporter signal); Vaccinia virus mCherry reporter infection, fluorescence; Potency, µM (highest dose often 36.5 µM), for the others: at the top dose activity change, negative = inhibition, hits mostly inhibitors; 0.63% of 310,000 active; calls by dose curve; tested in A549 cells; further: nearly all actives have a fitted effect of over 35% in size
VACV Venus inh: vaccinia inhibition (Venus reporter). Vaccinia virus Venus reporter expression, fluorescence. AID 720580. 0.46% of 330,000 active. Potency, µM (highest dose often 36.5 µM), for the others: at the highest dose activity change, negative = inhibition, hits mostly inhibitors; calls by dose curve; tested in A549 cells; further: nearly all actives have a fitted effect of over 30% in size
The depositor's hits bear a star; i = inactive; ? = inconclusive; . = no result shown; ! = not confirmed by another sample; [ ] = dose if it differs, or a comment. On the % scale 0 is the no-effect control and ±100 the full control effect; potency means the concentration at half of the fitted maximal effect.

SMILES	LASV entry inh	Marburg entry inh	VACV mCherry inh	VACV Venus inh
CCCC[C@H](CCC(=O)Nc1ccc(C(=O)OCC)cc1)C(=O)O	.	2%	.	.
Cc1cccc(/C=C2\Sc3ccc(C(=O)NCC4CCCO4)cc3N(C)C2=O)c1 (stereo not given)	?	7.1µM*	-6%	-25%
CCSC1=C(C#N)[C@@H](c2cccs2)C(C(=O)OC)=C(C)N1	.	26%	.	.
CCOC(=O)Nc1ccc2c(c1)N(C(=O)CN(CC)CC)c1ccccc1CC2	5%	0%	i	-12%
O=C(C[C@H]1C[C@H](C(=O)N2CCCCC2)[C@@]2(CCc3ccccc3)c3[nH]c4ccc(Cl)cc4c3CCN2C1=O)NCCc1ccccn1	.	.	?	13µM*
Cc1cc2c(c(=O)n1Cc1ccccc1)[C@H]1O[C@](CCCCN3C(=O)c4ccccc4C3=O)(Cc3c1ccc1ccccc31)O2	.	-11%[14.2 µM]	.	.
COC(=O)Nc1ccc(S(=O)(=O)N2CCC(Cc3ccccc3)CC2)cc1	21µM*	?	.	.
O=C1C=C(c2ccccc2)C[C@H](c2cccs2)[C@H]1n1nnc([N+](=O)[O-])n1	?	2µM*	14µM*	?
Cc1ccc(CSc2cn(CC(=O)N3CCCCCC3)c3ccccc23)cc1	8.9µM*	.	-8%	-10%
CCc1ccc(C(=O)C[N+]2(C)CCOCC2)cc1	.	.	-14%	-6%
COC(=O)N[C@@H](c1cccc(F)c1)[C@]1(C(=O)OC)CCCC1=O	.	3%[14.2 µM]	.	.
O=Nc1c(-c2ccccc2)n(O)[n+]([O-])c1-c1ccccc1	.	.	?	11µM*
COc1ccccc1C=CC1=CC2(C)CC1(C)C(c1ccccc1OC)CC2=O (stereo not given)	.	-29%[14.2 µM]	.	.
COc1cc2nc(N3CCNCC3)nc(N)c2cc1OC	4%	?	.	.
CNc1oc(-c2ccc(C)cc2)nc1P(=O)(c1ccccc1)c1ccccc1	21µM*	?	-18%	-26%
Cc1ccc(Nc2c3c(nc4nc(-c5cccs5)nn24)CCCC3)cc1F	?	.	11µM*	?
Cc1c(-c2ccccc2)n(O)[n+]([O-])c1-c1ccccc1	.	.	i	-11%
COc1ccc(NS(=O)(=O)c2ccc(C)c(NC(=O)NC3CCCCC3)c2)cc1	10µM*	?	i	-30%
COc1cc(C=NNc2ncnc3c2cnn3-c2ccccc2)ccc1O	16µM*	.	.	.
CCOc1ccc(Br)cc1S(=O)(=O)Nc1cccc(S(=O)(=O)N(C)c2ccccc2)c1	-28%	7.9µM*	?	?
CC1(C)CC(=O)c2cc(C(=O)Nc3ccccc3)c(=O)[nH]c2C1	.	.	-5%	-8%
O=C(Nc1nc(-c2ccccc2)cs1)c1ccco1	-1%[46.1 µM]	-1%[46.1 µM]	i	-8%
C=CCn1c(SCC(C)=O)nc2scc(-c3ccco3)c2c1=O	-1%[46.1 µM]	-26%[46.1 µM]	i	3%
Cc1ccc(NC(=O)CN2CCN(c3ccccn3)CC2)c(Cl)c1	-20%	7%	i	-24%
CC1Nc2ncnc(N3CCN(c4ccccc4)CC3)c2N(Cc2ccc(Br)cc2)C1=O (stereo not given)	.	.	7.1µM*	?
SMILES	LASV entry inh	Marburg entry inh	VACV mCherry inh	VACV Venus inh
CCOc1ccc(C(=O)NCCCCNC(=O)c2ccc(OCC)cc2)cc1	22%	28%	-14%	-8%
C=CC[C@@H](CC(=O)N(CCO)Cc1ccccc1)C(=O)N[C@@H](COC(=O)[C@@H](CC=C)Cc1ccc(F)cc1)Cc1c[nH]c2ccccc12	.	.	?	10µM*
COc1cc(NC(=O)COC(=O)C=C(C)C)c(C)cc1[N+](=O)[O-]	10%[46.1 µM]	-3%[46.1 µM]	-2%	-7%
COc1ccc(CC(=O)Nc2ccc3c(c2)CCC3)cc1OC	11µM*	?	.	?
O[C@@H]1CN=C2Sc3ccccc3N2C1	.	-9%	.	.
CC(=O)OC1CC[C@@]2(C)C3CC(=O)[C@]4(C)C(C(C)=O)=CCC4C3CC[C@H]2C1 (stereo not given in full)	.	.	i	0%
CC1(C)SC(=S)N(/N=C/c2ccccc2)C1N(O)C(=O)Nc1ccc([N+](=O)[O-])cc1 (stereo not given)	0%	18µM*	?	?
Brc1ccc2c(c1)C(OC1CN3CCC1CC3)c1ccccc1CS2 (stereo not given)	?	4µM*	?	11µM*
CCCCCCCCCCCCCCCC[n+]1cccc(C(=O)N(CC)CC)c1	11µM*	7.1µM*	-24%	-18%
Nc1nc(-c2ccccc2)[nH]c(=O)c1N=O	.	.	?	13µM*
CCOC(=O)c1cn2nc(N3CCCC3)ccc2n1	1.4µM*	3.5µM*	-2%	-11%
Cc1csc2ncnc(NC3CCN(Cc4ccccc4)CC3)c12	-22%[46.1 µM]	10µM*	-1%	0%
COc1cc(C2CC(=O)Nc3cc(C)c(C)cc32)cc(OC)c1OC (stereo not given)	?	-22%	?	-19%
O=C(Nc1nnc(-c2ccncc2)o1)c1ccc(Br)s1	?	8.9µM*	-2%	-21%
CC1CCN(c2nnc(-c3ccccc3)c3ccccc23)CC1	-6%	?	?	?
Cc1nc2cc(NC(=O)[C@@H]3C[C@@H](Sc4ccccn4)CN3Cc3ccccc3)ccc2s1	.	.	-14%	-4%
CCOC(=O)c1ccc(NC[C@@H](O)COc2ccccc2)cc1	.	-2%[46.1 µM]	.	.
Cc1ccc(C(=O)Oc2c(S(=O)(=O)c3ccccc3)c(C)nn2-c2ccccc2)cc1	-4%[46.1 µM]	1%[46.1 µM]	-23%	-19%
CN1C/C(=C/c2ccccc2[N+](=O)[O-])C(=O)/C(=C\c2ccccc2[N+](=O)[O-])C1	8.9µM*	3.2µM*	?	-9%
Oc1c(CN2CCc3ccccc3C2)cc(Cl)c2cccnc12	.	.	2.5µM*	?
C(=C\c1ccc2ccccc2n1)/c1ccc2ccccc2n1	.	.	-6%	-4%
CCC(C)N(CC(=O)Nc1cccc(C)c1C)C(=O)CCl (stereo not given)	3.2µM*	7%[46.1 µM]	4.5µM*	?
NC(Cc1ccc(O)c(O)c1)C(=O)O (stereo not given)	.	.	-15%	0%
Cc1cccc(N(CC(=O)NCCSCc2ccc(Cl)cc2)S(C)(=O)=O)c1C	13µM*	?	?	-25%
COc1ccccc1C1CN(Cc2c(C)nn(C)c2Cl)Cc2ccccc2O1 (stereo not given)	.	.	-9%	2%
SMILES	LASV entry inh	Marburg entry inh	VACV mCherry inh	VACV Venus inh
CCCc1cc(C(=O)Nc2c(C)nn(Cc3c(Cl)cccc3Cl)c2C)no1	4µM*	?	-7%	0%
CCOc1ccc(C(=O)Nc2cccc(C)n2)cc1	?	8.9µM*	-20%	-19%
O=C(C1=C(c2ccccc2)C(=O)c2ccccc2C1=O)c1ccccc1	2.6µM*	?	?	-13%
C[N+](C)(CCOc1ccccc1)Cc1ccccc1	.	.	i	-16%
CN(C)CCCC1(c2ccc(F)cc2)OCc2cc(C#N)ccc21 (stereo not given)	?	16µM*!	i	-18%
Cc1ccc2[nH]c(CN3CCC(CO)(CC4CCCCO4)CC3)c(C)c2c1 (stereo not given)	5µM*	?	?	7%
COC1=C(OC)CC2=C(CCN=C2/C(=N\O)C2CCC(OC)C(OC)C2)C1 (stereo not given)	.	-4%[46.1 µM]	.	.
O=C(Nc1nnc(-c2ccc(F)cc2)o1)c1ccc(S(=O)(=O)N2CCOCC2)cc1	?	7.9µM*	-9%	-9%
O=C(/C=C/c1ccccc1)NC(NC(=S)Nc1ccc(Cl)cc1Cl)C(Cl)(Cl)Cl (stereo not given)	?	?	-7%	?

Screens as filed in PubChem BioAssay.
